From PubChem BioAssay
For part of these data: Entries with a potency or affinity are not part of this list. Active and inactive are the calls of the source. Unless noted, no rule for the calls is given here.

Legend:
[1] = antimalarial activity against Dd2 strain (AID 2302;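 active = growth inhibition above 50% at the single 2 µM test dose, taken to imply half-maximal potency below 2 µM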;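 also: 0% = DMSO untreated growth and 100% = chloroquine plus artemisinin killed control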); conditions: P. falciparum Dd2 in RBCs, LDH growth readout, 72 h; at 2 µM; stronger effect = higher value
[2] = human hepatoma cell viability loss – ATP luminescence, cytotoxicity control for P. falciparum antimalarial project, primary screen (AID 2303;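 active = inhibition above 50%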;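 also: 0% = DMSO wells and 100% = digitonin-killed cells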); conditions: HepG2 viability, 24-48 h, at 10 µM, stronger effect = higher value
[3] = target: L-lactate dehydrogenase (Plasmodium falciparum (isolate CDC / Honduras)) (UniProt Q27743); experiment: PfLDH activity inhibition – cell lysate, 3D7 strain, counter-screen for P. falciparum growth inhibition project (AID 2304);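 also: 0% = vehicle and 100% = reference inhibitor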; conditions: P. falciparum 3D7 crude extract, LDH APAD/NBT absorbance; at 2 µM; stronger effect = higher value
L-lactate dehydrogenase (Plasmodium falciparum (isolate CDC / Honduras)), sequence (Q27743 whole entry, looked up): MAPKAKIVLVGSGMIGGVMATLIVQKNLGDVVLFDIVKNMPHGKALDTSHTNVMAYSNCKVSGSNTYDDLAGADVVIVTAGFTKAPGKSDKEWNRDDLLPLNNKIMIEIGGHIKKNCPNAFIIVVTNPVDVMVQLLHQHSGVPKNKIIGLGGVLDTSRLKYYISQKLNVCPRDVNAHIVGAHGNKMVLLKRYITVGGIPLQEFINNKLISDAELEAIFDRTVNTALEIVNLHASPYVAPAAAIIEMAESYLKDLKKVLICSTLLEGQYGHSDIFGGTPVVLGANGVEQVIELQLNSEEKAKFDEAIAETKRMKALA

[4] = inhibition of 3D7 malaria parasite growth – strain 3D7 (AID 2306);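 also: 0% = DMSO wells and 100% = chloroquine plus artemisinin control wells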; conditions: P. falciparum 3D7 erythrocytic growth, LDH absorbance, 72 h; at 2 µM; stronger effect = higher value
[5] = target: Calcium-dependent protein kinase 1 (Plasmodium falciparum (isolate 3D7)) (UniProt P62344); experiment: PfCDPK1 kinase inhibitors, biochemical, TCAMS library (AID 1159585; cut-off not given, nearly all actives have IC50 up to about 0.98 µM;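 also: inhibitors leave more ATP so luminescence rises with inhibition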); conditions: recombinant PfCDPK1, Kinase-Glo ATP depletion luminescence
Calcium-dependent protein kinase 1 (Plasmodium falciparum (isolate 3D7)), sequence (P62344 whole entry, looked up): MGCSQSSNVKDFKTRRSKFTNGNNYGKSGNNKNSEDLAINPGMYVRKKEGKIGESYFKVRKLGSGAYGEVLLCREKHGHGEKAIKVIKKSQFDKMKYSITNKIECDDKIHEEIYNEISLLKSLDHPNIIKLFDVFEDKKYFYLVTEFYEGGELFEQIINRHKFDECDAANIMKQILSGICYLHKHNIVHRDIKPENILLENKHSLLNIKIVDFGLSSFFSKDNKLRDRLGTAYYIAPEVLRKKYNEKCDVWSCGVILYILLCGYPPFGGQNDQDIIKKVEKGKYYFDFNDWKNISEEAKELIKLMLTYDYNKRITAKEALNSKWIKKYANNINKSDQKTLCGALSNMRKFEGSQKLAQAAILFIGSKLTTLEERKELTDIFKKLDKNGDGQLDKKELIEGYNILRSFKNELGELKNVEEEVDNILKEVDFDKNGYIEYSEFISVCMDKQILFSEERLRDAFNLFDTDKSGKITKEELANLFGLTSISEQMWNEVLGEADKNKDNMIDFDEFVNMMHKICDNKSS

[6] = target: Plasmodium falciparum protein kinase 6 (PK6, PF3D7_1337100) (UniProt Q8IDW1); experiment: PfPK6 kinase inhibitors, biochemical, TCAMS library (AID 1159586); conditions: recombinant PfPK6, Kinase-Glo ATP depletion luminescence
Plasmodium falciparum protein kinase 6 (PK6, PF3D7_1337100), sequence (Q8IDW1 1-305): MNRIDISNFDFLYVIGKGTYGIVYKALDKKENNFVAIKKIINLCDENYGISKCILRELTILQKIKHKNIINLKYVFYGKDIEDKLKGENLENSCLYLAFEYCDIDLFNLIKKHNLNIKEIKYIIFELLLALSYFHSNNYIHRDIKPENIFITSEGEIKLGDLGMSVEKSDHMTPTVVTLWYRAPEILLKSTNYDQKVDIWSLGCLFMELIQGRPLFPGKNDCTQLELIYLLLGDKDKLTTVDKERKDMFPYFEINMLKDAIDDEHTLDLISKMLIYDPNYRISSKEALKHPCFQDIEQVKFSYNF

[7] = target: Protein kinase 7 (PK7), Plasmodium falciparum 3D7 (PF3D7_0213400) (UniProt Q7YTF7); experiment: inhibition of Plasmodium PK7 catalytic activity – biochemical, TCAMS antimalarial set, Kinase-Glo luminescence (AID 1159587); conditions: recombinant PfPK7, Kinase-Glo ATP depletion luminescence
Protein kinase 7 (PK7), Plasmodium falciparum 3D7 (PF3D7_0213400), sequence (Q7YTF7 1-343): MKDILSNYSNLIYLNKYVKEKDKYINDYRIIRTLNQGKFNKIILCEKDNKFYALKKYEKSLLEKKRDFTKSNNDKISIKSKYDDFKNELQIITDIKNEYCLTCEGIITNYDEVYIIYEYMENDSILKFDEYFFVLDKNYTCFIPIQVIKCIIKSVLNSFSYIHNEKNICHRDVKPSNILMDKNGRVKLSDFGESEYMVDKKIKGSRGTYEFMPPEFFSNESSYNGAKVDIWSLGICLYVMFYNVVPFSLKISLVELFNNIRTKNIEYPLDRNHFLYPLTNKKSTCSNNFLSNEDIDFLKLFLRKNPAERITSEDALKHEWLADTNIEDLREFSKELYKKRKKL

[8] = target: Calcium-dependent protein kinase 4 (Plasmodium falciparum (isolate 3D7)) (UniProt Q8IBS5); experiment: PfCDPK4 kinase inhibitors, biochemical, TCAMS library (AID 1159588; cut-off not given, nearly all actives have IC50 up to about 0.91 µM); conditions: recombinant PfCDPK4, Kinase-Glo ATP depletion luminescence
Calcium-dependent protein kinase 4 (Plasmodium falciparum (isolate 3D7)), sequence (Q8IBS5 whole entry, looked up): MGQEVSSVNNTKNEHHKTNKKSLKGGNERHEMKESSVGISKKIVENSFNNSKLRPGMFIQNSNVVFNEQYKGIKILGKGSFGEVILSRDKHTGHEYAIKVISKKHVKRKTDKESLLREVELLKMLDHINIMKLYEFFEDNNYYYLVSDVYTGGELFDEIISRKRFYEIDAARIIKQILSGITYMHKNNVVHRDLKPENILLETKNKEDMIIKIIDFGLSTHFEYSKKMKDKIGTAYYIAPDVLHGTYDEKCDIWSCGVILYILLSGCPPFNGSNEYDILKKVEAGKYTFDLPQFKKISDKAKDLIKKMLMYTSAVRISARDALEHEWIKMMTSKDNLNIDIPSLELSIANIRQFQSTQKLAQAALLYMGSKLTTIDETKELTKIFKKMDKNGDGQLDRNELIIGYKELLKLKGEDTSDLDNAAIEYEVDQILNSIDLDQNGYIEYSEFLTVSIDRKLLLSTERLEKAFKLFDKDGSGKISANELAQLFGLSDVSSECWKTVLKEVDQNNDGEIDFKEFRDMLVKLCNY

O=C(Nc1ccccc1)c1cnc[nH]1
inactive: growth inhibition [1] -1% | inhibition [2] -7% | inhibition [3] 1% | outcome [5] | outcome [6] | outcome [7] | outcome [8]
active: growth inhibition [4] 92%

O=C(Nc1ccc(Br)cc1)c1cc(Br)ccc1NS(=O)(=O)c1cc(C(F)(F)F)cc(C(F)(F)F)c1
active: growth inhibition [1] 67% | inhibition [2] 68% | growth inhibition [4] 85%
inactive: inhibition [3] -7% | outcome [5] | outcome [6] | outcome [7] | outcome [8]

Cc1cc(Br)cnc1CCCCN=C1NC(=O)CN1C
inactive: growth inhibition [1] 26% | inhibition [3] 2% | outcome [5] | outcome [6] | outcome [7] | outcome [8]
active: inhibition [2] 63% | growth inhibition [4] 95%

NOCCCCOc1cc(Cl)c(Cl)cc1Cl
active: growth inhibition [4] 92%
inactive: growth inhibition [1] 5% | inhibition [2] 6% | inhibition [3] -2% | outcome [5] | outcome [6] | outcome [7] | outcome [8]

c1ccc(C(c2cccs2)N2CCN(Cc3ccc(OCCCN4CCCCC4)cc3)CC2)cc1 (configuration not stated)
active: growth inhibition [4] 91%
inactive: growth inhibition [1] 14% | inhibition [2] 41% | inhibition [3] 2% | outcome [5] | outcome [6] | outcome [7] | outcome [8]

CC(C)CCNC(=O)c1cnc2c(O)cccc2c1Nc1cccc(NC(=O)c2ccc(F)cc2)c1
inactive: growth inhibition [1] 43% | inhibition [3] -1% | outcome [5] | outcome [6] | outcome [7] | outcome [8]
active: inhibition [2] 51% | growth inhibition [4] 93%

Nc1ccc(-c2nc3ccc(-c4ccc5nc(-c6ccc(N)cc6)[nH]c5c4)cc3[nH]2)cc1
active: growth inhibition [1] 96% | growth inhibition [4] 101%
inactive: inhibition [2] 45% | inhibition [3] 6% | outcome [5] | outcome [6] | outcome [7] | outcome [8]

O=C(/C=C/c1ccc(Cl)c(Cl)c1)N1CCCC(CCCN2CCC(c3c[nH]c4ccccc34)CC2)C1 (configuration not stated)
inactive: growth inhibition [1] 15% | inhibition [2] 30% | inhibition [3] -1% | outcome [5] | outcome [6] | outcome [7] | outcome [8]
active: growth inhibition [4] 89%

Nc1nc2c(ncn2OC[C@H](CO)OCP(=O)(O)O)c(=O)[nH]1
active: growth inhibition [1] 61% | growth inhibition [4] 94%
inactive: inhibition [2] 5% | inhibition [3] -4% | outcome [5] | outcome [6] | outcome [7] | outcome [8]

O=C(NCc1ccc(Cl)c(Cl)c1)c1ccc(-c2nc3ccc(Cl)cc3[nH]2)cc1
inactive: growth inhibition [1] 22% | inhibition [2] 20% | inhibition [3] -6% | outcome [5] | outcome [6] | outcome [7] | outcome [8]
active: growth inhibition [4] 96%

COc1ccnc(NCCCNCc2cn(S(=O)(=O)c3ccccc3)c3ccccc23)c1
inactive: growth inhibition [1] 18% | inhibition [3] -2% | outcome [5] | outcome [6] | outcome [7] | outcome [8]
active: inhibition [2] 57% | growth inhibition [4] 99%

CC1c2cccc(O)c2CCN1CCc1ccc(Cl)c(Cl)c1 (configuration not stated)
inactive: inhibition [2] 18% | inhibition [3] -1% | outcome [5] | outcome [6] | outcome [7] | outcome [8]
active: growth inhibition [1] 99% | growth inhibition [4] 102%

COc1ccc2ncc(F)c(CCN3CC[C@@H](CNCc4nc5c(cc4C)SCC(=O)N5)C3)c2n1
inactive: growth inhibition [1] 42% | inhibition [2] 14% | inhibition [3] 1% | outcome [5] | outcome [6] | outcome [7] | outcome [8]
active: growth inhibition [4] 91%

O=c1cc(NCCCNCc2cc3c(Cl)cccc3s2)[nH]c2ccccc12
inactive: inhibition [2] 6% | inhibition [3] -7% | outcome [5] | outcome [6] | outcome [7] | outcome [8]
active: growth inhibition [1] 57% | growth inhibition [4] 102%

CC(CCc1ccccc1)NCC(O)c1ccc2c3c(cccc13)S(=O)(=O)N2C (configuration not stated)
inactive: inhibition [2] 16% | inhibition [3] 3% | outcome [5] | outcome [6] | outcome [7] | outcome [8]
active: growth inhibition [1] 99% | growth inhibition [4] 99%

CC(=O)Nc1cccc(CNCc2ccc(-c3cnc(N4CCCC(c5ccccc5)C4)nc3)cc2)c1 (configuration not stated)
inactive: growth inhibition [1] 22% | inhibition [2] 16% | inhibition [3] 3% | outcome [5] | outcome [6] | outcome [7] | outcome [8]
active: growth inhibition [4] 84%

CC(C)CN(C)c1ncnc2c1nc(-c1cncc(C#N)c1)n2CCNCc1ccccc1
inactive: growth inhibition [1] 2% | inhibition [2] 4% | inhibition [3] 0% | outcome [5] | outcome [6] | outcome [7] | outcome [8]
active: growth inhibition [4] 86%

COc1ccc(-c2ccc(CNC(=O)c3cccc(C#N)c3)c(F)c2)cc1CN1CCCN(C)CC1
active: growth inhibition [4] 99%
inactive: growth inhibition [1] 30% | inhibition [2] 8% | inhibition [3] -4% | outcome [5] | outcome [6] | outcome [7] | outcome [8]

CCCN1CCN(c2ccc(NS(=O)(=O)c3ccc(C(=O)Nc4ccc(Cl)cc4)cc3)cc2)CC1
active: growth inhibition [1] 50% | growth inhibition [4] 100%
inactive: inhibition [2] 4% | inhibition [3] -4% | outcome [5] | outcome [6] | outcome [7] | outcome [8]

Cc1cccc2[nH]c(-c3ccc(-c4cccc(NC(=O)Nc5ccc(Cl)cc5)c4)s3)nc12
inactive: inhibition [2] 25% | inhibition [3] -1% | outcome [5] | outcome [6] | outcome [7] | outcome [8]
active: growth inhibition [1] 52% | growth inhibition [4] 102%

CCCN(CCCN(CCCN(CCC)C(C)C)c1cc(C)nc(Nc2ccc(Cl)cc2)n1)C(C)C
inactive: inhibition [2] 39% | inhibition [3] 0% | outcome [5] | outcome [6] | outcome [7] | outcome [8]
active: growth inhibition [1] 99% | growth inhibition [4] 102%

O=S(=O)(c1ccc(OCc2ccc(Cl)cc2)cc1)c1cc2c(c(-c3ccc(F)cc3)c1)CCN(CC1CC1)CC2
inactive: growth inhibition [1] 14% | inhibition [2] -5% | inhibition [3] -5% | outcome [5] | outcome [6] | outcome [7] | outcome [8]
active: growth inhibition [4] 84%

CCOC(=O)c1cn(CC)c2cc(O[C@H]3CCN(C(=O)OC(C)(C)C)C3)ccc2c1=O
active: growth inhibition [1] 75% | growth inhibition [4] 98%
inactive: inhibition [2] 9% | inhibition [3] -1% | outcome [5] | outcome [6] | outcome [7] | outcome [8]

O=C(/C=C/c1ccc(Cl)c(Cl)c1)N1CCC(NCc2c[nH]c3ccccc23)CC1
inactive: growth inhibition [1] 4% | inhibition [2] 36% | inhibition [3] -2% | outcome [5] | outcome [6] | outcome [7] | outcome [8]
active: growth inhibition [4] 94%

Cc1cc(C(=O)Nc2ccc3c(c2)CCN3C2CCN(Cc3ccc4nsnc4c3)C2)no1 (configuration not stated)
inactive: inhibition [2] -1% | inhibition [3] -1% | outcome [5] | outcome [6] | outcome [7] | outcome [8]
active: growth inhibition [1] 94% | growth inhibition [4] 90%

O=C(/C=C/c1ccc(C(F)(F)F)cc1)NCCCCCN1CCCN(C(=O)Nc2ccc(Cl)c(C(F)(F)F)c2)CC1
active: inhibition [2] 64% | growth inhibition [4] 99%
inactive: growth inhibition [1] 31% | inhibition [3] 4% | outcome [5] | outcome [6] | outcome [7] | outcome [8]

Cc1ccc(-c2nc(N3CCN(C(=O)c4ccco4)CC3)c3ccc(Cl)cc3n2)cc1
active: growth inhibition [1] 78% | growth inhibition [4] 90%
inactive: inhibition [2] 17% | inhibition [3] 3% | outcome [5] | outcome [6] | outcome [7] | outcome [8]

CN(C)S(=O)(=O)c1ccc(Nc2nc(NCCC3C=NC=N3)nc3cc[nH]c(=O)c23)cc1 (configuration not stated)
inactive: inhibition [2] 8% | inhibition [3] 2% | outcome [5] | outcome [6] | outcome [7] | outcome [8]
active: growth inhibition [1] 63% | growth inhibition [4] 96%

CC(=O)Nc1ccc(Nc2c3ccccc3nc3ccccc23)cc1
inactive: inhibition [2] 41% | inhibition [3] 3% | outcome [5] | outcome [6] | outcome [7] | outcome [8]
active: growth inhibition [1] 62% | growth inhibition [4] 89%

COc1ccccc1N1CCN(Cc2c(O)ccc3cc(Br)ccc23)CC1
inactive: inhibition [2] 8% | inhibition [3] 2% | outcome [5] | outcome [6] | outcome [7] | outcome [8]
active: growth inhibition [1] 75% | growth inhibition [4] 89%

CC(C#N)Cc1ccc(-c2cnc(N)c3cc(-c4ccnc(N)n4)ccc23)cc1 (configuration not stated)
active: growth inhibition [1] 62% | inhibition [2] 56% | growth inhibition [4] 96%
inactive: inhibition [3] 0% | outcome [5] | outcome [6] | outcome [7] | outcome [8]

Cc1cccc2[nH]c(-c3ccc(-c4ccc(CNCCCN5CCCC5=O)cc4)s3)nc12
inactive: growth inhibition [1] 43% | inhibition [2] 17% | inhibition [3] 2% | outcome [5] | outcome [6] | outcome [7] | outcome [8]
active: growth inhibition [4] 101%

COc1ccc2nccc(N3CCC(O)(CCNCc4ccc5c(n4)NC(=O)CS5)CC3)c2n1
inactive: growth inhibition [1] 21% | inhibition [2] 10% | inhibition [3] 0% | outcome [5] | outcome [6] | outcome [7] | outcome [8]
active: growth inhibition [4] 99%

Cc1cccc2[nH]c(-c3cccc(-c4ccc(NC(=O)c5cccnc5)cc4)c3)nc12
inactive: growth inhibition [1] 45% | inhibition [3] -1% | outcome [5] | outcome [6] | outcome [7] | outcome [8]
active: inhibition [2] 64% | growth inhibition [4] 100%

Cn1c(Sc2ncnc3sccc23)nc2ccccc21
active: growth inhibition [1] 100% | growth inhibition [4] 100%
inactive: inhibition [2] -12% | inhibition [3] 5% | outcome [5] | outcome [6] | outcome [7] | outcome [8]

CS(=O)(=O)N1CC2(CCN(CCC(NC(=O)NCc3ccc(Cl)c(Cl)c3)c3ccc(Cl)c(Cl)c3)CC2)c2ccccc21 (configuration not stated)
inactive: inhibition [2] 19% | inhibition [3] -8% | outcome [5] | outcome [6] | outcome [7] | outcome [8]
active: growth inhibition [1] 59% | growth inhibition [4] 89%

Cc1[nH]c(C)c(-c2ccc(OCc3ccc(F)cc3)cc2)c(=O)c1Br
active: growth inhibition [1] 97% | growth inhibition [4] 98%
inactive: inhibition [2] 16% | inhibition [3] -2% | outcome [5] | outcome [6] | outcome [7] | outcome [8]

CC(=O)Nc1ncc(C(=O)Nc2cccc(-c3ccc(-c4nc5ccccc5[nH]4)cc3)c2)s1
active: growth inhibition [1] 66% | growth inhibition [4] 101%
inactive: inhibition [2] 12% | inhibition [3] -9% | outcome [5] | outcome [6] | outcome [7] | outcome [8]

COc1cc(SC)ccc1C(=O)N1CC(C)CC(C)C1 (configuration not stated)
active: growth inhibition [1] 66% | growth inhibition [4] 98%
inactive: inhibition [2] 5% | inhibition [3] -8% | outcome [5] | outcome [6] | outcome [7] | outcome [8]
